In PubChem BioAssay (NCI):
Compounds without any hit were thinned out: in the full panel of roughly 79,000, 15% have a hit. No stated cut-off is given here; in the data, active means growth inhibition above about 70%; inactive means the rest.

Legend:
[1] = NCI Yeast Anticancer Drug Screen. Data for the rad50 strain (AID 155);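 further: 0% = growth of vehicle-only cultures of the same strain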; details: S. cerevisiae rad50 strain growth inhibition; at 50.0 µM; active compounds read high
Summary of the method: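 Cells are treated with compound, grown, and their growth is then scored against vehicle-only cultures of the same repair-deficient yeast strain.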

[2] = NCI Yeast Anticancer Drug Screen. Data for the mec2-1 strain (AID 157); details: S. cerevisiae mec2-1 strain, at 50.0 µM, active compounds read high
Summary of the method: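 Test agents were screened against the mec2-1 yeast strain, with defined DNA repair or cell cycle alteration. Growth was scored as inhibition against vehicle-only controls.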

[3] = NCI Yeast Anticancer Drug Screen. Data for the sgs1 mgt1 strain (AID 161);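 further: 0% = growth of cultures given vehicle only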; details: S. cerevisiae sgs1 mgt1 strain, at 50.0 µM, active compounds read high
Summary of the method: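 Genetically altered yeast, compound exposure, growth inhibition relative to vehicle.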

[4] = NCI Yeast Anticancer Drug Screen. Data for the cln2 rad14 strain (AID 165);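 further: 0% = growth equal to vehicle treated cultures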; details: S. cerevisiae cln2 rad14 strain, at 50.0 µM, active compounds read high
Summary of the method: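 Growth of compound-exposed yeast (cln2 rad14 genotype) measured and expressed as inhibition relative to vehicle.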

[5] = NCI Yeast Anticancer Drug Screen. Data for the bub3 strain (AID 167); details: S. cerevisiae bub3 mutant strain, at 50.0 µM, active compounds read high
Summary of the method: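 Part of a panel of yeast mutants defective in DNA damage repair or cell cycle regulation. Each strain is grown with compound, and inhibition is calculated relative to solvent-treated cultures.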

[6] = NCI Yeast Anticancer Drug Screen. Data for the mlh1 rad18 strain (AID 175); details: S. cerevisiae mlh1 rad18 strain growth inhibition; at 50.0 µM; active compounds read high
Summary of the method: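 In this whole-cell yeast screen, a strain with altered DNA damage repair is challenged with compound, and its growth is measured against matched vehicle-treated controls.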

Measured: growth inhibition

CC1=N/C(=C/c2ccccc2)C(=O)O1
inactive: [1] 7.6% | [2] 0.75% | [3] 11.6% | [4] -26.7% | [5] 12.5% | [6] 10%

CNc1ccc2c(c1)C(=O)c1ccccc1-2
inactive: [1] 11.1% | [2] 14.4% | [3] -5.55% | [4] 19.9% | [5] 1.35% | [6] -11.4%

CCCCC(/C=C\C(=O)O)CC (stereo not given)
inactive: [1] 29.7% | [2] -6.1% | [3] -11.8% | [4] 5.05% | [5] 5.75% | [6] 14.4%

COc1ccc(-c2nc(SCc3ccc(Cl)cc3)[nH]c(=O)c2CCO)cc1
inactive: [1] 32.3% | [2] -7.75% | [3] -4.45% | [4] 3.15% | [5] -3.45% | [6] 10.4%

COc1cc(C(C)O)c[n+](CCC2CNc3ccccc32)c1 (stereo not given)
inactive: [1] -4.65% | [2] -2.2% | [3] 5.8% | [4] 18.6% | [5] 6.45% | [6] -21.1%

CCOC(=O)C(C)(/C=N/NS(=O)(=O)c1ccc(C)cc1)c1ccccc1 (stereo not given)
inactive: [1] 5.2% | [2] 10.7% | [3] 9.15% | [4] 5.7% | [5] 15.9% | [6] 14.3%

COc1cc(-c2oc3c(OC)c(OC)cc(O)c3c(=O)c2OC)ccc1O
inactive: [1] 11.7% | [2] -8.1% | [3] -8.7% | [4] -5.3% | [5] -9.05% | [6] -0.05%

N#CS[C@@H]1CCC[C@H]1O
inactive: [1] -0.85% | [2] -6.25% | [3] -18.5% | [4] -18% | [5] 1.65% | [6] -20.1%

CN=C1SC(C)(C)NN1C
inactive: [1] 9.2% | [2] 1.85% | [3] 4.35% | [4] -32% | [5] -6.4% | [6] 12.8%

C=CCOCn1ccc(=O)[nH]c1=O
inactive: [1] 4.35% | [2] -3.05% | [3] 5.85% | [4] 3% | [5] 3.2% | [6] -3.05%

O=c1[nH]c2cc(Cl)ccc2c2cc(Cl)ccc12
inactive: [1] 39.9% | [2] 7.6% | [3] 16.6% | [4] -3.3% | [5] -0.3% | [6] 52.2%

CN(C(=O)c1cccs1)C(=S)N1CCN(c2ccccn2)CC1
inactive: [1] -84.2% | [2] -57.6% | [3] -2.4% | [4] -11.8% | [5] -7.85% | [6] -29.6%

N#CC1C(C#N)C2CCC1C1N=NN(c3ccccc3)C21 (stereo not given)
inactive: [1] -16.4% | [2] -12.1% | [3] -10.8% | [4] -19.1% | [5] 17.9% | [6] -28.6%

CCOC(=O)CC[C@@H](NC(=O)c1ccc(NCc2ccc3nc(OC)c(OC)nc3c2)cc1)C(=O)OCC
inactive: [1] 2.7% | [2] -10.2% | [3] -4.15% | [4] -9.55% | [5] 15.8% | [6] -13.4%

CCCC(CNC(C)=O)(c1ccccc1)C1CCCCC1 (stereo not given)
inactive: [1] -10.7% | [2] 6.9% | [3] 3.15% | [4] 27.9% | [5] 11.2% | [6] 16.1%

CN(C)[C@@H]1C(=O)C(C(=O)NCN2CCN(C(=N)N=C(N)N)CC2)=C(O)[C@@]2(O)C(=O)C3=C(O)c4c(O)cccc4[C@@](C)(O)[C@H]3C[C@@H]12
inactive: [1] -0.05% | [2] 1.65% | [3] -3.2% | [4] 14.2% | [5] 10.7% | [6] -5%

c1cc(CSC2=NCCN2)ccc1CSC1=NCCN1
inactive: [1] -8% | [2] 9.25% | [3] -9.2% | [4] -24.3% | [5] 8.9% | [6] -3.85%

CC(=O)/C=C/N(C)c1ccc(O)cc1
inactive: [1] 40.6% | [2] 2.3% | [3] -6.45% | [4] 9.3% | [5] 5.55% | [6] -26.2%

Cc1cc(C)c2nc(N)sc2c1
inactive: [1] 24.3% | [2] 9.35% | [3] -5.8% | [4] -4.45% | [5] 12.4% | [6] 30.1%

O=C1c2ccccc2OC(Cl)(c2ccccc2)C1Cl (stereo not given)
inactive: [1] -15.1% | [2] -2.4% | [3] -7.5% | [4] -21.8% | [5] 22.7% | [6] 2%

Nc1nc(-c2ccccc2)c(N=Nc2cc(Cl)ccc2Cl)s1
inactive: [1] 4.5% | [2] 1% | [3] -2.3% | [4] -5.05% | [5] 8.2% | [6] -2.1%

CCC1CC(O)c2ccccc2O1 (stereo not given)
inactive: [1] -7.85% | [2] -4.2% | [3] -5.95% | [4] 8.85% | [5] -0.35% | [6] -1.65%

O=C(O)c1cncc(-c2ccccc2)c1
inactive: [1] 38.2% | [2] 30.7% | [3] 23.4% | [4] 14.1% | [5] 3% | [6] 26%

COC(=O)CCNCCSC(=O)c1ccccc1
inactive: [1] 23.5% | [2] -9.1% | [3] -6% | [4] 12.9% | [5] 8.55% | [6] 4.6%

O=C1/C(=C/c2ccco2)N=C2Sc3c(nc[nH]c3=O)N12
inactive: [1] 2.4% | [2] -19.2% | [3] 6.55% | [4] -3.65% | [5] 9.5% | [6] 16.6%

O=C1CCCC1Sc1ccccn1 (stereo not given)
inactive: [1] -14.4% | [2] -11.5% | [3] -29.6% | [4] -8.5% | [5] -7.15% | [6] -32.2%

C=CCc1ccc(C)c(C)c1O
inactive: [1] 24.4% | [2] 3.55% | [3] 21.8% | [4] 19.1% | [5] 5.55% | [6] 12.8%

O=CNc1ccc(S(=O)(=O)c2ccc(NC=O)cc2)cc1
inactive: [1] 4.05% | [2] -35.7% | [3] 4.75% | [4] 26.6% | [5] 9.9% | [6] -18.1%

O=C(O)C(Cc1ccccc1)c1ccccc1 (stereo not given)
inactive: [1] -39.4% | [2] -12.4% | [3] -11.8% | [4] -21.4% | [5] 9.4% | [6] 2.85%

C/C(=C/CCl)[N+](=O)[O-]
inactive: [1] 36.4% | [2] -10.4% | [3] -4.95% | [4] -7.35% | [5] -8.95% | [6] 14.1%

Nc1ncnc2c1ncn2C[c-]1[c-][c-][c-][c-]1.[Fe].[c-]1[c-][c-][cH-][c-]1
inactive: [1] -4.95% | [2] -23.8% | [3] -11.9% | [4] -40.7% | [5] -15.7% | [6] -8.8%

CCCc1c(Cl)nc(Cl)nc1Cl
inactive: [1] -8.75% | [2] 26.8% | [3] 11.8% | [4] -54.8% | [5] 5.2% | [6] -22.4%

O=C(/C=C/c1ccccc1O)c1ccccc1
inactive: [1] -22.8% | [2] -15.7% | [3] 3.2% | [4] 1.9% | [5] -5.2% | [6] -24.6%

COC(=O)C(CC(=O)Nc1ccc(Cl)c(Cl)c1)C(=O)C(=O)NC1C2CC3CC(C2)CC1C3 (stereo not given)
inactive: [1] -3.15% | [2] 13.8% | [3] -14.1% | [4] 7.8% | [5] -8.65% | [6] -9.05%

Cn1cnc([N+](=O)[O-])c1Sc1ccncc1S(N)(=O)=O
inactive: [1] -5.65% | [2] -14.4% | [3] 0.2% | [4] 2.1% | [5] 6.5% | [6] -9.15%

O=C(O)COc1c(Cl)cc(Cl)cc1Cl
inactive: [1] -34.7% | [2] -37% | [3] -29.6% | [4] -15.4% | [5] -39.9% | [6] -31.6%

O=C1CC(CC(=O)c2ccc(Br)cc2)C(=O)/C1=C(/O)c1ccc(Br)cc1 (stereo not given)
inactive: [1] 21.7% | [2] 14.2% | [3] 36.8% | [4] 38% | [5] 22.9% | [6] 48.8%

COc1cc2c[n+]3ccc4ccccc4c3c(N)c2cc1OC
inactive: [1] 16% | [2] -8.2% | [3] -10.6% | [4] 15.8% | [5] 5.9% | [6] -4.85%

C=C1C(=O)O[C@H]2C1[C@H](OC(=O)/C(C)=C\COC(C)=O)C[C@]1(CO1)[C@@H]1[C@H](O)[C@H]3O[C@@]3(C)[C@@H]12 (stereo not given in full)
inactive: [1] -5.95% | [2] -26.4% | [3] -13% | [4] -1% | [5] -52% | [6] -2.05%

N/C(CCOCC/C(N)=N\O)=N/O
inactive: [1] 16.8% | [2] 25.4% | [3] -22.4% | [4] -1.85% | [5] -2.3% | [6] 6.5%
